The source of these data is the supplement of paper PMC10933113.

Structures are written as SMILES.

For the test, the system named is KeratinoSens (HaCaT ARE-luciferase) cells. The experiment in a line: Nrf2/ARE luciferase activation call in qHTS KeratinoSens assay (1 = active, 0 = inactive).
With `Cc1ccsc1/C=C/C1=NCCCN1C.O=C(O)[C@@H](O)[C@@H](O)C(=O)O`, the “Nrf2/ARE luciferase activation call” value was “not active ARE inducer (skin sensitizer alert) (inactive)”.

Consider `CC(C)C[P+](C)(CC(C)C)CC(C)C.Cc1ccc(S(=O)(=O)[O-])cc1`, for which the “Nrf2/ARE luciferase activation call” value was “not active ARE inducer (skin sensitizer alert) (inactive)”.

`CCCC[N+]1(C)CCCCC1.O=S(=O)([O-])C(F)(F)F`: the “Nrf2/ARE luciferase activation call” value is “not active ARE inducer (skin sensitizer alert) (inactive)”.

Turning to `CNC[C@H](O)c1ccc(O)c(O)c1.O=C(O)[C@H](O)[C@@H](O)C(=O)O`, the “Nrf2/ARE luciferase activation call” value was “not active ARE inducer (skin sensitizer alert) (inactive)”.

`CN(C)CCOC(C)(c1ccccc1)c1ccccn1.O=C(O)CCC(=O)O` (stereo not drawn): the “Nrf2/ARE luciferase activation call” value was “not active ARE inducer (skin sensitizer alert) (inactive)”.

As to `CCN(CC)CCOC(=O)C1(c2ccccc2)CCCC1.CCN(CC)CCOC(=O)C1(c2ccccc2)CCCC1.O=S(=O)(O)CCS(=O)(=O)O`, the “Nrf2/ARE luciferase activation call” value was “not active ARE inducer (skin sensitizer alert) (inactive)”.

For `CN(CCOc1ccc(CC2SC(=O)NC2=O)cc1)c1ccccn1.O=C(O)/C=C\C(=O)O` (stereo not drawn), the “Nrf2/ARE luciferase activation call” value was “not active ARE inducer (skin sensitizer alert) (inactive)”.

For `CC(CN(C)C)CN1c2ccccc2CCc2ccccc21.O=C(O)/C=C\C(=O)O` (stereo not drawn), the “Nrf2/ARE luciferase activation call” value was “not active ARE inducer (skin sensitizer alert) (inactive)”.
